Assay results from PMC5540273 (PLoS ONE, 2017).

What follows are compounds tested on STK16. Details: concentration: 1 μM, replicates: in singlicate; n = 1.
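Further: KINOMEscan kinase panel screen.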

Compound | %Inh [%]
O=c1cc(N2CCOCC2)nc2n(Cc3cccc(Cl)c3Cl)c3ccccc3n12 [GSK2299009] | 31
COc1ccc(Nc2nccc(N3CCC(NC(=O)C(C)c4ccc(Cl)cc4)CC3)n2)cc1 (stereo not drawn) [GSK1379812] | 10
Nc1ncnc2occ(-c3ccc4c(c3)CCN4C(=O)Cc3cc(F)ccc3F)c12 [GSK2645446] | 0
Cc1c(Cn2c3ccccc3n3c(=O)cc(N4CCOCC4)nc23)cccc1C(F)(F)F [GSK2306394] | 11
COc1ccc(Nc2nccc(N3CCC(NC(=O)c4cc5ccccc5s4)C3)n2)cc1 (stereo not drawn) [GSK1379738] | 19
Cn1cncc1C(=O)NC1CCN(c2ccnc(Nc3ccc(F)cc3)n2)C1 (stereo not drawn) [GSK1379717] | 17
CC(=O)c1cccc(NC(=O)NC2CCN(c3ccnc(Nc4ccc(F)cc4)n3)C2)c1 (stereo not drawn) [GSK1379710] | 1
COc1cccc(C2=C(Nc3cc(Cl)c(O)c(Cl)c3)C(=O)NC2=O)c1 [SB-390767] | 11
COc1cccc(CNC(=O)NC2CCN(c3ccnc(Nc4ccc(F)cc4)n3)C2)c1 (stereo not drawn) [GSK1379723] | 10
Fc1ccc(-c2nn3cccc(F)c3c2-c2ccncc2)cc1 [GW475620] | 0
CSc1ccc(-c2nc3n(c2-c2ccncc2)CCC3)cc1 [SKF-105561] | 4
COc1ccc(CSc2nnc(-c3ccc4nccn4c3)o2)cc1C(F)(F)F | 3
O=C1NC(=O)C(c2ccc(Cl)cc2)=C1Nc1ccc(O)cc1 [SB-340867] | 0
CC(=O)c1c(C)c2cnc(Nc3ccc(N4CCNCC4)cn3)nc2n(C2CCCC2)c1=O | 0
CNCc1ccc2nc(NC(=O)c3ccc(C(C)(C)C)cc3)cn2c1 | 0
CNc1nc(-c2ccc3c(N)n[nH]c3c2)cc(N2C[C@@H](C(=O)Nc3ccccc3)CC[C@H]2C)n1 [GSK2298859] | 13
COC(=O)c1cccc(NC(=O)NC2CCN(c3ccnc(Nc4ccc(OC)cc4)n3)C2)c1 (stereo not drawn) [GSK1379746] | 8
Cc1ccccc1Cn1ccn2c(=O)cc(N3CCOCC3)nc12 [GSK2269905] | 0
Nc1cccc(-c2ccc3c(N)n[nH]c3c2)n1 [GSK2192730] | 27
COc1ccc(CSc2nnc(-c3ccc4c(c3)CCO4)o2)cc1 | 5
COC(=O)C(Cc1ccccc1)NC(=O)NC1CCN(c2ccnc(Nc3ccc(F)cc3)n2)C1 (stereo not drawn) [GSK1379714] | 19
c1ccc(-c2ccnc3[nH]ccc23)cc1 [SB-693578] | 44
Cc1nccc(-c2c(-c3ccc(F)cc3)ncn2CCCN2CCOCC2)n1.Cl [SB-282975] | 0
COc1nccc(-c2c(-c3ccc(F)cc3)ncn2CCCN2CCOCC2)n1 [SB-282852] | 9

These compounds were tested on STK33. Details: concentration: 1 μM, replicates: in singlicate; n = 1.

Compound | %Inh [%]
Cc1ccccc1-c1cc(-c2c[nH]nc2-c2ccccn2)ccn1 [GW680061] | 0
Cl.Cl.Cl.N#Cc1ccc(CCNc2nccc(-c3cccc(CN4CCNCC4)c3)n2)cc1 [GSK2137462] | 100
COc1cc2ncnc(Nc3cccc(Br)c3)c2cc1OC.Cl [GI230329] | 0
CCc1ccc(-c2ccc3c(c2)-c2n[nH]cc2S(=O)(=O)N3C)cc1 | 0
CNc1nc(-c2ccc3c(N)n[nH]c3c2)cc(N2C[C@@H](C(=O)NC3CCCCC3)OC[C@H]2C)n1 [GSK2375584] | 13
NS(=O)(=O)c1cccc(N/C=C2\C(=O)Nc3ccc(S(=O)(=O)Cc4c(Cl)cccc4Cl)cc32)c1 [GSK398099] | 0
COc1ccc(CSc2nnc(-c3ccc4ncsc4c3)o2)cc1C(F)(F)F | 0
O=C(Nc1n[nH]c2nc(-c3ccco3)c(Br)cc12)C1CCN(Cc2ccccc2)C1.O=C(O)[C@H](O)[C@@H](O)C(=O)O (stereo not drawn) [SB-742034] | 23
CS(=O)(=O)CCNCc1nc(-c2ccc3ncnc(Nc4ccc5c(cnn5Cc5ccccc5)c4)c3c2)cs1.Cl.Cl [GW569716] | 0
Cc1ccc(NC(=O)Nc2ccc(Cl)cc2)cc1-c1ccc(C(=O)Nc2ccncc2)cc1 [GSK1398472] | 0
CC[C@@H]1CO[C@H](C(=O)Nc2ccccc2)CN1c1cc(-c2ccc3c(N)n[nH]c3c2)nc(NC)n1 [GSK2376236] | 2
COC(=O)c1cccc(NC(=O)NC2CCN(c3ccnc(Nc4ccc(F)cc4)n3)C2)c1 (stereo not drawn) [GSK1379725] | 0
O=c1cc(N2CCOCC2)nc2n(Cc3cccc(Cl)c3Cl)c3ccccc3n12 [GSK2299009] | 18
COc1ccc(Nc2nccc(N3CCC(NC(=O)C(C)c4ccc(Cl)cc4)CC3)n2)cc1 (stereo not drawn) [GSK1379812] | 0
Nc1ncnc2occ(-c3ccc4c(c3)CCN4C(=O)Cc3cc(F)ccc3F)c12 [GSK2645446] | 0
Cc1c(Cn2c3ccccc3n3c(=O)cc(N4CCOCC4)nc23)cccc1C(F)(F)F [GSK2306394] | 6
COc1ccc(Nc2nccc(N3CCC(NC(=O)c4cc5ccccc5s4)C3)n2)cc1 (stereo not drawn) [GSK1379738] | 0
Cn1cncc1C(=O)NC1CCN(c2ccnc(Nc3ccc(F)cc3)n2)C1 (stereo not drawn) [GSK1379717] | 0

Compound | %Inh [%]
CC(=O)c1cccc(NC(=O)NC2CCN(c3ccnc(Nc4ccc(F)cc4)n3)C2)c1 (stereo not drawn) [GSK1379710] | 6
COc1cccc(C2=C(Nc3cc(Cl)c(O)c(Cl)c3)C(=O)NC2=O)c1 [SB-390767] | 0
COc1cccc(CNC(=O)NC2CCN(c3ccnc(Nc4ccc(F)cc4)n3)C2)c1 (stereo not drawn) [GSK1379723] | 0
Fc1ccc(-c2nn3cccc(F)c3c2-c2ccncc2)cc1 [GW475620] | 5
CSc1ccc(-c2nc3n(c2-c2ccncc2)CCC3)cc1 [SKF-105561] | 11
COc1ccc(CSc2nnc(-c3ccc4nccn4c3)o2)cc1C(F)(F)F | 2
O=C1NC(=O)C(c2ccc(Cl)cc2)=C1Nc1ccc(O)cc1 [SB-340867] | 0
CC(=O)c1c(C)c2cnc(Nc3ccc(N4CCNCC4)cn3)nc2n(C2CCCC2)c1=O | 0
CNCc1ccc2nc(NC(=O)c3ccc(C(C)(C)C)cc3)cn2c1 | 1
CNc1nc(-c2ccc3c(N)n[nH]c3c2)cc(N2C[C@@H](C(=O)Nc3ccccc3)CC[C@H]2C)n1 [GSK2298859] | 9
COC(=O)c1cccc(NC(=O)NC2CCN(c3ccnc(Nc4ccc(OC)cc4)n3)C2)c1 (stereo not drawn) [GSK1379746] | 0
Cc1ccccc1Cn1ccn2c(=O)cc(N3CCOCC3)nc12 [GSK2269905] | 0
Nc1cccc(-c2ccc3c(N)n[nH]c3c2)n1 [GSK2192730] | 0
COc1ccc(CSc2nnc(-c3ccc4c(c3)CCO4)o2)cc1 | 0
COC(=O)C(Cc1ccccc1)NC(=O)NC1CCN(c2ccnc(Nc3ccc(F)cc3)n2)C1 (stereo not drawn) [GSK1379714] | 8
c1ccc(-c2ccnc3[nH]ccc23)cc1 [SB-693578] | 0
Cc1nccc(-c2c(-c3ccc(F)cc3)ncn2CCCN2CCOCC2)n1.Cl [SB-282975] | 14
COc1nccc(-c2c(-c3ccc(F)cc3)ncn2CCCN2CCOCC2)n1 [SB-282852] | 0
